Among all 5,500 compounds or so, about 2,000 (36%) were called active. Another 18% or so got no clear call; they are omitted. No stated cut-off is given here; in the data, active means normalized growth mostly below about 0.91 (no sharp cut-off); inconclusive means no clear call, values can overlap the other calls; inactive means mostly above about 0.92. The list shows a part of the results.
Test: chemical genetic growth profiling, strain panel (AID 1159580);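 further: tested at 20 µM; growth read once vehicle control cultures reached saturation at 30 °C; 1 = growth at the plate median or of vehicle wells; lower values mean less growth of the strain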
Details: S. cerevisiae deletion strains, growth OD

Measured: normalized growth

CCCN1CC(CSC)CC2c3cccc4[nH]cc(c34)CC21 (stereo unspecified)
inactive: locus YAL040C, strain CLN3, active compounds read low 1 | locus YCL061C, strain MRC1 (second series), active compounds read low 0.998 | locus YDR150W, strain NUM1, active compounds read low 0.997 | locus YDR363W, strain ESC2, active compounds read low 0.989 | locus YER002W, strain NOP16, active compounds read low 1.01 | locus YGR078C, strain PAC10, active compounds read low 1.01 | locus YMR307W, strain GAS1, active compounds read low 0.999 | locus YNL128W, strain TEP1, active compounds read low 1.02 | locus YNL153C, strain GIM3, active compounds read low 0.998 | locus YNL175C, strain NOP13, active compounds read low 1.02 | locus YNL197C, strain WHI3, active compounds read low 1.01 | locus YNL224C, strain SQS1, active compounds read low 1.08 | locus YOR083W, strain WHI5 (second series), active compounds read low 1.02

COC(=O)[C@H](Cc1ccccc1)NC(=O)/C(=C1\OC(=O)C(c2ccccc2)=C1O)c1ccccc1
inactive: locus YHR030C, strain SLT2, active compounds read low 1.05 | locus YHR079C, strain IRE1, active compounds read low 1.06 | locus YJL095W, strain BCK1, active compounds read low 0.998 | locus YJR066W, strain TOR1, active compounds read low 0.992 | locus YLR113W, strain HOG1, active compounds read low 0.961 | locus YNL183C, strain NPR1, active compounds read low 0.98 | locus YOR231W, strain MKK1, active compounds read low 1.04 | locus YPL256C, strain CLN2, active compounds read low 1.05
